# An excerpt weighted towards active compounds, which were near 9.3% of everything screened.
# VACV Venus inh – qHTS for Stage-Specific Inhibitors of Vaccinia Orthopoxvirus: Venus Reporter Primary qHTS | Vaccinia virus Venus reporter expression, fluorescence | Potency, µM (top dose mostly 36.5 µM), inactives show at the highest dose activity change, negative = inhibition, usual class: inhibitors | hit rate 0.46% among 330,000 | AID 720580, 2013; calls by dose curve; tested in A549 cells; note: potency is the fitted concentration of half-maximal effect; nearly all actives have a fitted effect of over 30% in size
# HCMV antiviral – qHTS Assay for inhibitors of the human cytomegalovirus (HCMV); activity change, negative = inhibition, % at 57.5 µM; AID 1259415, 2018; HFF cells, HCMV-luciferase reporter, 72 h; hits give low values; hit rate 4.5% among 410,000; in the data active = activity change below about -60%; inconclusive = no clear call, values can overlap the other calls; inactive = above about -39%
#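 Compounds were evaluated in HFFs infected with an HCMV luciferase reporter virus (MOI 1 PFU/cell). Luciferase in lysates collected 72 h post infection served as the replication measure.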
# Sm TGR inh – qHTS Assay for the Inhibitors of Schistosoma Mansoni Peroxiredoxins | Schistosoma mansoni thioredoxin glutathione reductase (TGR), Q962Y6 | purified TGR, DTNB reduction, TNB absorbance 405 nm | hit rate 3% among 360,000 | Potency, µM (series often up to 114 µM), inactives show top-dose activity change, negative = inhibition, hits mostly inhibitors; note: potency is the fitted concentration of half-maximal effect; nearly all actives have a fitted effect of over 60% in size
#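 Kinetic colorimetric format: TGR-catalysed, NADPH-driven DTNB reduction monitored via TNB absorbance. Enzyme dispensed at 20 nM; compound exposure 15 min at room temperature before reaction start.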
# HCV inhibitor – qHTS Assay for Inhibitors of Hepatitis C Virus (HCV). Huh7.5.1 HCVcc-Cre infection, luciferase reporter, 44 h. Potency, µM (titrated, usually from 41.8 µM), for inactives: top-dose activity change, negative = inhibition, most hits filed as inhibitors. hit rate 3.4% among 340,000. AID 651820, 2012; note: potency is the fitted concentration of half-maximal effect
#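 Compounds are dispensed onto cells plated 4 h earlier at 1,000 per well, with HCVcc-Cre virus (about 0.5 moi) added next. Following 44 h of culture, luminescent signal is measured for 15 sec after 15 min with substrate at room temperature.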
# FMDV inh – High Throughput Screening for Foot and Mouth Disease Virus Antivirals; hit rate 1.2% among 410,000; Potency, µM (top dose mostly 57.9 µM), for the others: at the highest dose activity change, negative = inhibition, actives largely listed as inhibitors; FMDV antiviral cell-based qHTS; calls by dose curve; tested in HEK293T cells; note: read-out not given here; potency is the fitted concentration of half-maximal effect; nearly all actives have a fitted effect of over 45% in size
# VACV mCherry inh – qHTS for Stage-Specific Inhibitors of Vaccinia Orthopoxvirus: mCherry Reporter Primary qHTS. Vaccinia virus mCherry reporter infection, fluorescence. Potency, µM (highest dose often 36.5 µM), without a hit: at the top dose activity change, negative = inhibition, usual class: inhibitors. hit rate 0.63% among 310,000. AID 720579, 2013; calls by dose curve; tested in A549 cells; note: potency is the fitted concentration of half-maximal effect; nearly all actives have a fitted effect of over 35% in size
# * hit, by the source's call; i = inactive; ? = inconclusive; . = no result shown; [ ] = another dose, or the depositor's remark. Unless noted, calls come from the whole dose curve; as a rule, active = well fitted curve in the direction sought with a large enough effect; inconclusive = small, poorly fitted or top-dose-only effect, or another doubt; inactive = no such curve, though single readings can be large; an effect the other way counts as inactive or inconclusive. % is set by controls: 0 for no effect and ±100 for the full control effect.
SMILES,VACV Venus inh,HCMV antiviral,Sm TGR inh,HCV inhibitor,FMDV inh,VACV mCherry inh
COc1ccc(NC(=S)N2CCCC(c3nc4ccc(C)cc4[nH]3)C2)c(OC)c1 (stereo not given),.,-87*,7%,?,-5%,.
CC(C)OC(=O)CC1=NC(=O)CS1,-4%,-3,0%,5%,-18%,-6%
CCN1/C(=C/C=C/c2oc3ccc(-c4ccccc4)cc3[n+]2CC)Oc2ccc(-c3ccccc3)cc21,.,-97*,40µM*,0.89µM*,8.9µM*,169%
CCCCOP(=O)(c1ccc(N(C)C)cc1)C(O)c1ccc(N(C)C)cc1 (stereo not given),-9%,31,7%,3%,-5%,i
Cc1ccn2c(Nc3c(C)cccc3C)c(-c3ccc(Cl)s3)nc2c1,-11%,-12,-1%,.,?,-16%
CC1(C)CC(=O)c2c(O)cc(OCc3ccc(Br)cc3)cc2O1,.,-109*,3%,-13%,14%,.
O=C(c1ccc2c(=O)n(Cc3ccc(Cl)cc3)c(=S)[nH]c2c1)N1CCOCC1,-18%,-65*,-4%,-5%,?,-4%
C[C@]12CCC(=O)C=C1CC[C@@H]1C2[C@H](O)C[C@]2(C)C(=O)CCC12 (stereo not given in full),.,32,-6%,15%,5%,.
COc1cc(OC)cc(C(=O)N2CCN(C(=O)COc3ccc(C)cc3)CC2)c1,3%,10,-5%,.,4%,2%
C=CCn1cc(C(=O)NCCCN(CC)CC)c(=O)c2cc(S(=O)(=O)N3CCC(C)CC3)ccc21,.,?,-17%,-2%,-21%,.
CCc1noc(C)c1C(=O)Nc1cc(S(=O)(=O)N2CCCCC2)ccc1N(C)C,-18%,2,-7%,-1%,-8%,-17%
CN1C(=O)/C(=C/C=C/c2ccco2)C(=O)NC1=S,58%,0,?,6%,?,17%
CN(C)c1cc(Cl)c2nonc2c1N,-31%,-35,50µM*,9%,-20%,?
CCN(CC(=O)Nc1ccc(NC(C)=O)cc1)C(=O)c1ccc2ccccc2c1,-18%,4,-8%,3%,24%,0%
CSc1nnc(-c2ccc(NC(N)=S)cc2)o1,.,37,4%,-17%,0%,.
COc1ccc(N(CC(O)Cn2c3ccccc3c3ccccc32)S(=O)(=O)c2ccccc2)cc1 (stereo not given),?,-78*,1%,?,?,.
CCc1nn(CC(=O)NCCCN2CCOCC2)c(=O)c2cc3c(OC)cccc3n12,.,0,.,5%,-16%,.
COc1cccc(-c2nn3c(-c4ccco4)nnc3s2)c1,.,27,45µM*,0%,32%,.
O=C(CSc1nc2ncccc2[nH]1)Nc1ccc2c(c1)OCO2,-8%,17,-20%,-3%,18%,i
Cc1cc2nc(C3CCCN(C(=S)Nc4ccccc4C)C3)[nH]c2cc1C (stereo not given),-26%,-17,-17%,10µM*,.,-7%
Cc1c(C(=O)N2CCC(C)CC2)oc2ccc3c(c12)C(O)CC1(CCCCC1)O3 (stereo not given),-26%[7.34 µM],-70*,0%,?,5%,-4%[7.34 µM]
O=C1CCC(=O)N1CCC(c1ccc(F)cc1)c1ccco1 (stereo not given),-5%,-13,45µM*,-7%,1%,i
CCOC(=O)Nc1c(C(=O)OC)[nH]c2cc(OC)ccc12,-17%,37,2%,25µM*,-9%,?
O=C(CN1CCOCC1)NN=Cc1ccc([N+](=O)[O-])o1,-7%,-10,.,.,-20%,3%
CC(=O)Nc1ccc(C(=O)N(C)C(C(=O)Nc2ccc(C)cc2)c2ccccn2)cc1 (stereo not given),-1%,-63*,-4%,26%,-8%,-9%
SMILES,VACV Venus inh,HCMV antiviral,Sm TGR inh,HCV inhibitor,FMDV inh,VACV mCherry inh
COc1ccc(NS(=O)(=O)c2ccc(NC(=S)NC(=O)c3cccnc3)cc2)nn1,5%,-17,?,2%,89%,4%
CCCCC1=CC2=CC(=O)C(C)(OC(=O)CC)C(=O)C2=CN1CCc1c[nH]c2ccccc12 (stereo not given),-8%,4,45µM*,?,-7%,i
CC(C)(C)OC(=O)N1CCC(C(=O)Nc2cccc(C(=O)NCCCc3ccccc3)c2)CC1,-20%,-27,.,4µM*,?,-13%
O=C(NCC(c1cccs1)S(=O)(=O)c1cccs1)c1ccc(C(F)(F)F)cc1 (stereo not given),-14%,-5,?,.,-3%,-11%
O=C(NC1CCCc2ccccc21)c1n[nH]c(=O)c2ccccc12 (stereo not given),-10%,-31,9%,22µM*,-7%,-10%
Cc1cccc(-c2cc(C(=O)Nc3sc(C)c(C)c3C(N)=O)c3ccccc3n2)c1,-9%,2,0%,-24%,0%,i
Cc1oc2cc3oc(=O)c(CC(=O)N[C@H](C(=O)N[C@@H](C(=O)O)c4ccccc4)C(C)C)c(C)c3cc2c1C,-3%,4,-13%,3%,17%,-2%
CC1CCN(CCCNC(=O)c2cc3c(Cl)nc4ccccc4c3s2)CC1,.,-91*,0%,13µM*,-23%,.
COc1cccc(-c2nn(C)c3sc(C(=O)N4CCOCC4)cc23)c1,-21%,90,0%,-7%,-21%,i
COc1ccc2sc(-c3ccc(S(C)(=O)=O)cc3)c(C(=O)NCCc3c[nH]c4ccccc34)c2c1,-17%,?,.,?,1%,-36%
CCCc1cc2c(cc1NC(=O)c1ccccc1F)OCO2,-9%,?,-1%,-56%,13%,-22%
CN(C)CCn1c2ccccc2c2nc3ccc([N+](=O)[O-])cc3cc21,?,-108*,0%,-58%,6%,i
N#C/C(=C\c1cccc(OC(=O)c2cccs2)c1)C(N)=O,-18%,58,-8%,9%,-21%,-18%
COC(=O)c1cc(NC(=O)c2ccc([N+](=O)[O-])cc2)c(=O)oc1C,3%,-11,56µM*,-24%,-6%,i
CCNC(=O)c1ccc2nc(-c3ccccc3)c(-c3ccccc3)nc2c1,-11%,.,.,.,.,18%
O=C(/C=C/c1ccco1)Nc1nc(-c2ccccc2)cs1,-10%,-10,-27%,?,21%,-16%
N#Cc1nc(COc2ccccc2F)oc1NCCCn1ccnc1,-18%,-16,25µM*,-5%,16%,-17%
Cc1cc(C)cc(OCC(O)CN2CCC(CN3C(=O)c4cccc5cccc(c45)C3=O)CC2)c1 (stereo not given),?,-101*,0%,2.2µM*,?,?
O=C(CSc1nnc(-c2ccncc2)s1)Nc1ccc(Cl)c(C(=O)O)c1,-14%,5,1%,3%,-1%,-5%
COC(=O)C1=C(C)N(Cc2ccccc2)C(=NCC(C)C)N[C@H]1c1ccccc1,-19%,.,1%,-12%,?,-11%

# High-throughput results deposited in PubChem by National Center for Advancing Translational Sciences (NCATS).
